# From PubChem BioAssay (NCI)
# Compounds without any hit were thinned out: in the full panel of roughly 83,000, 20% have a hit.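 A percent growth of 40 corresponds to 60% growth inhibition; 0 means no net growth; -100 means all cells died. Active threshold: below 10.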 A number with no mark means an inactive call. The source made the active and inactive calls.
# What was measured:
# Experiment in all cases: NCI-60 one-dose screen, 48 h (100 = growth as untreated, 0 = no growth, -100 = all killed)
# Conditions in all cases: 10 µM unless noted
# T-47D breast = system: T-47D breast
# BT-549 breast = system: BT-549 breast
# MDA-MB-435 melanoma = system: MDA-MB-435 melanoma
# SW-620 colon = system: SW-620 colon
# MCF7 breast = system: MCF7 breast
# HCT-116 colon = system: HCT-116 colon
# HCC-2998 colon = system: HCC-2998 colon
# KM12 colon = system: KM12 colon
Structure (SMILES),growth (T-47D breast),growth (BT-549 breast),growth (MDA-MB-435 melanoma),growth (SW-620 colon),growth (MCF7 breast),growth (HCT-116 colon),growth (HCC-2998 colon),growth (KM12 colon)
c1cc2ccc3cc2cc1CNCCN1CCNCc2ccc4ccc(cc4c2)CNCCN(CCNC3)CCNCc2ccc3ccc(cc3c2)CNCC1,-6.97% (active),97.3%,-5.25% (active),23.4%,-5.39% (active),5.35% (active),19.2%,-15.5% (active)
Cc1ccc(NC(=O)N[C@@H](Cc2cc(F)cc(F)c2)C(=O)N[C@@H]2C(=O)N3CCC[C@H]3C(=O)N3CCOC[C@H]3C(=O)N[C@@H](C)C(=O)N3C[C@H](C)C[C@H]3C(=O)O[C@H]2C)cc1,27%,19.6%,21%,34.5%,25%,,34.5%,38.9%
C=C(C)[C@@H]1CC[C@]2(C(=O)NCCNCCNCCN)CC[C@]3(C)[C@H](CC[C@@H]4[C@@]5(C)CC[C@H](O)C(C)(C)[C@@H]5CC[C@]43C)[C@@H]12,-32.6% [100 µM] (active),-51.9% [100 µM] (active),-89.2% [100 µM] (active),-86.7% [100 µM] (active),-60.5% [100 µM] (active),-26.5% [100 µM] (active),-90.4% [100 µM] (active),-52.2% [100 µM] (active)
N#Cc1c(Cl)nc(SCC2CO2)nc1-c1ccccc1 (stereo not given),97.3%,81.4%,110%,111%,83.9%,88.8%,111%,110%
COc1cccc(-c2[nH]c(=S)ncc2C(=O)c2ccccc2)c1,104%,73.9%,-20% (active),66.6%,69.8%,61.3%,102%,51.5%
CC(C)=CC/C=C(/C)[C@H]1CC[C@]2(C)[C@@H]1CC[C@@H]1[C@@]3(C)CCCNC(C)(C)[C@@H]3CC[C@]12C,-50.9% [100 µM] (active),-54.9% [100 µM] (active),-75.4% [100 µM] (active),-57.5% [100 µM] (active),-54.6% [100 µM] (active),-61% [100 µM] (active),-50.5% [100 µM] (active),-57.4% [100 µM] (active)
CCc1ccc(C2=C/C(=C/c3ccccc3)C(=O)N2CCc2ccc(S(N)(=O)=O)cc2)cc1,97.8%,100%,110%,106%,96.3%,103%,109%,104%
CCOC(=O)c1nn(C2CCCCO2)c2ccc(NC(=O)CN3CCCC3)cc12 (stereo not given),102%,94.3%,102%,97.2%,95.9%,89.9%,101%,103%
CCCCN(CC)CC(CC)Nc1cc(OC)cc2cccnc12 (stereo not given),110%,110%,102%,108%,98.5%,105%,,107%
CC1(C)CC[C@]23CC[C@]4(C)[C@H](CC[C@@H]5[C@@]6(C)C/C(=C/c7cccnc7)C(=O)C(C)(C)[C@@H]6CC[C@]54C)[C@H]2[C@H]1OC3=O,23.5% [100 µM],31.7% [100 µM],36% [100 µM],32.9% [100 µM],21.7% [100 µM],15.6% [100 µM],49.9% [100 µM],33.4% [100 µM]
CC1(C)CC[C@]2(C(=O)OC(=O)[C@]34CCC(C)(C)C[C@@H]3C3=CC[C@@H]5[C@@]6(C)CCC(=O)C(C)(C)[C@@H]6CC[C@@]5(C)[C@]3(C)CC4)CC[C@]3(C)C(=CC[C@@H]4[C@@]5(C)CCC(=O)C(C)(C)[C@@H]5CC[C@]43C)[C@H]2C1,48.1% [100 µM],75.3% [100 µM],63.2% [100 µM],70% [100 µM],51.8% [100 µM],,98.2% [100 µM],67.2% [100 µM]
O=C(Nc1ccc(Oc2ccc(F)cc2)c(Cl)c1)c1cnccn1,42.9%,100%,-2.8% (active),37%,29.7%,58.7%,76.3%,27.5%
C#C[C@]1(O)CC[C@H]2[C@@H]3CC=C4c5nc(Nc6ccccn6)sc5CC[C@]4(C)[C@H]3CC[C@@]21C,10.1%,-27.6% (active),-32% (active),-24.9% (active),7.94% (active),4.49% (active),34.5%,-32.3% (active)
O=C1Nc2ccccc2/C1=C/C(=O)c1ccc(N2CCOCC2)cc1,81.1%,97%,96%,51.6%,79.5%,92.2%,101%,105%
Cc1ccc(NC(=S)/N=c2/n(-c3ccccc3)nc3n2CCN3C2=NCCN2)cc1,92.2%,-6.96% (active),105%,97%,94.6%,48.6%,102%,109%
Cc1cnc(N)nc1OCC(C)(C)CNC(=O)c1cccc(-c2ccc(S(=O)(=O)Nc3ccc4c(c3)N(C(=O)C3CC3)CCC4)cc2)c1,20%,78%,50.4%,73.9%,43.6%,61.3%,72.6%,61.8%
C=C(C)[C@@H]1CC[C@]2(C(=O)OC)CC[C@]3(C)[C@H](CC[C@@H]4[C@@]5(C)CC/C(=N\OCCC(=NCCC#N)NOCCC#N)C(C)(C)[C@@H]5CC[C@]43C)[C@@H]12,15.1% [100 µM],4.4% [100 µM] (active),14.6% [100 µM],22% [100 µM],12.4% [100 µM],,26.9% [100 µM],10.9% [100 µM]
COc1ncc(-c2ccc3nccc(C#CCCCCC(=O)NO)c3c2)cc1NS(=O)(=O)c1ccc(F)cc1F,-22.6% (active),-13.2% (active),-7.72% (active),-30.9% (active),2.33% (active),-50.3% (active),7.27% (active),9.84% (active)
CCc1cccc(Cl)c1,107%,92%,107%,111%,99.4%,104%,106%,101%
C[n+]1c2ccccc2nc2c(N)cc(N)cc21,54.2%,46%,126%,87.1%,82.7%,78.2%,92.4%,63.8%
Cc1c(Cn2cc(COc3ccc(Br)cc3)nn2)c(C)c(Cn2cc(COc3ccc(Br)cc3)nn2)c(C)c1Cn1cc(COc2ccc(Br)cc2)nn1,70.2%,97.1%,98.7%,85%,90%,92.3%,114%,99.8%
Fc1ccc(NC(=S)c2ccccc2)cc1,96.4%,90.3%,98%,102%,93.9%,103%,116%,100%
Cc1cc(SC#N)ncn1,104%,126%,107%,106%,93.3%,99.5%,,104%
N#C/C(=C(/O)CCCO)c1nc2ccccc2c(=O)[nH]1,101%,109%,168%,108%,86.6%,98.9%,73.5%,100%
Cn1cc(-c2noc(C(=O)c3cn(C)c4ncccc34)n2)c2ccccc21,46%,98.3%,72.9%,95.5%,34.8%,98.7%,90.6%,52%
COc1ncnc2c(-c3ccccc3)cn(COCc3ccccc3)c12,14%,36.6%,29.7%,67.4%,48.1%,41.7%,70%,42.5%
O=C(C[n+]1ccn(CC(OCc2ccc(Cl)cc2Cl)c2ccc(Cl)cc2Cl)c1)c1ccc(F)cc1 (stereo not given),-71.6% (active),-94.9% (active),-92.5% (active),-89.9% (active),-84% (active),-97.1% (active),-94.6% (active),-89.1% (active)
NC1=NC(=O)NC1(c1ccccc1)c1ccccc1,80.3%,131%,104%,99.2%,99.8%,99.9%,,103%
Nc1ccc(NC(=O)c2ccccc2)c2c1C(=O)c1ccccc1C2=O,107%,101%,98.2%,98.3%,81.6%,101%,,96%
